The whole screen tested about 5,500 compounds, of which about 2,000 (36%) were called active. About 18% were inconclusive and are not listed. Cut-off read from the data, not from the text of the source: active = normalized growth mostly below about 0.91 (no sharp cut-off); inconclusive = no clear call, values can overlap the other calls; inactive = mostly above about 0.92. The list shows a part of the results.
Experiment: chemical genetic growth profiling, strain panel (AID 1159580);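 note: tested at 20 µM; growth read once vehicle control cultures reached saturation at 30 °C; 1 = growth at the plate median or of vehicle wells; lower values mean less growth of the strain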
Conditions: growth OD

Measured: normalized growth

C[C@@H]1C[C@@H]([C@H](O)CC2CC(=O)NC(=O)C2)C(=O)[C@@H](C)C1
active: S. cerevisiae deletion strains, locus YJR075W, strain HOC1, hits give low values 0.0698 | S. cerevisiae deletion strains, locus YKL009W, strain mrt4, hits give low values 0.0696 | S. cerevisiae deletion strains, locus YKL068W, hits give low values 0.0541 | S. cerevisiae deletion strains, locus YKL085W, strain MDH1 (second series), hits give low values 0.0512 | S. cerevisiae deletion strains, locus YKL085W, strain MDH1, hits give low values 0.0512 | S. cerevisiae deletion strains, locus YKL160W, strain elf1, hits give low values 0.0661 | S. cerevisiae deletion strains, locus YKL190W, strain CNB1, hits give low values 0.0498 | S. cerevisiae deletion strains, locus YKR001C, strain vps1, hits give low values 0.0635 | S. cerevisiae deletion strains, locus YKR026C, strain gcn3, hits give low values 0.0607 | S. cerevisiae deletion strains, locus YKR091W, strain srl3, hits give low values 0.0583 | S. cerevisiae deletion strains, locus YLL001W, strain dnm1, hits give low values 0.0597 | S. cerevisiae deletion strains, locus YLL026W, hits give low values 0.0551 | S. cerevisiae deletion strains, locus YLL041C, strain sdh2, hits give low values 0.0553 | S. cerevisiae deletion strains, locus YLR027C, strain aat2, hits give low values 0.0609 | S. cerevisiae deletion strains, locus YLR039C, strain RIC1, hits give low values 0.0922 | S. cerevisiae deletion strains, locus YLR058C, strain SHM2, hits give low values 0.041 | S. cerevisiae deletion strains, locus YLR102C, strain apc9, hits give low values 0.0592 | S. cerevisiae deletion strains, locus YLR113W, strain HOG1, hits give low values 0.12 | S. cerevisiae deletion strains, locus YLR221C, strain rsa3, hits give low values 0.0588 | S. cerevisiae deletion strains, locus YLR258W, strain gsy2, hits give low values 0.0568 | S. cerevisiae deletion strains, locus YLR262C, strain YPT6 (second series), hits give low values 0.0723 | S. cerevisiae deletion strains, locus YLR262C, strain YPT6, hits give low values 0.108 | S. cerevisiae deletion strains, locus YLR268W, strain sec22, hits give low values 0.0667 | S. cerevisiae deletion strains, locus YLR320W, strain mms22, hits give low values 0.0766 | S. cerevisiae deletion strains, locus YLR330W, strain CHS5, hits give low values 0.0515 | S. cerevisiae deletion strains, locus YLR342W, strain FKS1 (second series), hits give low values 0.0688 | S. cerevisiae deletion strains, locus YLR342W, strain FKS1, hits give low values 0.0659 | S. cerevisiae deletion strains, locus YLR357W, strain rsc2, hits give low values 0.119 | S. cerevisiae deletion strains, locus YLR370C, strain arc18, hits give low values 0.0598 | S. cerevisiae deletion strains, locus YLR371W, strain rom2, hits give low values 0.0594 | S. cerevisiae deletion strains, locus YLR384C, strain iki3, hits give low values 0.0596 | S. cerevisiae deletion strains, locus YLR418C, strain cdc73, hits give low values 0.0977 | S. cerevisiae deletion strains, locus YML016C, strain PPZ1, hits give low values 0.055 | S. cerevisiae deletion strains, locus YML032C, strain rad52, hits give low values 0.0671 | S. cerevisiae deletion strains, locus YML120C, strain ndi1, hits give low values 0.0554 | S. cerevisiae deletion strains, locus YML124C, strain tub3, hits give low values 0.0568 | S. cerevisiae deletion strains, locus YMR058W, strain fet3, hits give low values 0.0596 | S. cerevisiae deletion strains, locus YMR078C, strain ctf18, hits give low values 0.0691 | S. cerevisiae deletion strains, locus YMR125W, strain sto1, hits give low values 0.0765 | S. cerevisiae deletion strains, locus YMR129W, hits give low values 0.0549 | S. cerevisiae deletion strains, locus YMR205C, strain PFK2, hits give low values 0.0823 | S. cerevisiae deletion strains, locus YMR223W, strain ubp8, hits give low values 0.065 | S. cerevisiae deletion strains, locus YMR231W, strain pep5, hits give low values 0.0689 | S. cerevisiae deletion strains, locus YMR263W, strain SAP30, hits give low values 0.0637 | S. cerevisiae deletion strains, locus YMR307W, strain GAS1, hits give low values 0.121 | S. cerevisiae deletion strains, locus YNL067W, strain RPL9B, hits give low values 0.0574 | S. cerevisiae deletion strains, locus YNL071W, strain lat1, hits give low values 0.0587 | S. cerevisiae deletion strains, locus YNL128W, strain TEP1, hits give low values 0.0594 | S. cerevisiae deletion strains, locus YNL153C, strain GIM3, hits give low values 0.0488 | S. cerevisiae deletion strains, locus YNL183C, strain NPR1, hits give low values -0.00319 | S. cerevisiae deletion strains, locus YNL209W, strain ssb2, hits give low values 0.0566 | S. cerevisiae deletion strains, locus YNL233W, strain BNI4, hits give low values 0.0543 | S. cerevisiae deletion strains, locus YNL248C, strain rpa49, hits give low values 0.0754 | S. cerevisiae deletion strains, locus YNL250W, strain rad50, hits give low values 0.0626 | S. cerevisiae deletion strains, locus YNL271C, strain bni1, hits give low values 0.0609 | S. cerevisiae deletion strains, locus YNL298W, strain CLA4, hits give low values 0.0597 | S. cerevisiae deletion strains, locus YNL307C, strain MCK1, hits give low values 0.0682 | S. cerevisiae deletion strains, locus YNL322C, strain KRE1 (second series), hits give low values 0.0709 | S. cerevisiae deletion strains, locus YNL322C, strain KRE1, hits give low values 0.0498 | S. cerevisiae deletion strains, locus YNR049C, strain mso1, hits give low values 0.0539 | S. cerevisiae deletion strains, locus YNR052C, strain pop2, hits give low values 0.0603 | S. cerevisiae deletion strains, locus YOL006C, strain TOP1, hits give low values 0.0855 | S. cerevisiae deletion strains, locus YOL147C, strain pex11, hits give low values 0.0565 | S. cerevisiae deletion strains, locus YOR001W, strain rrp6, hits give low values 0.0676 | S. cerevisiae deletion strains, locus YOR061W, strain CKA2, hits give low values 0.0412 | S. cerevisiae deletion strains, locus YOR069W, strain VPS5, hits give low values 0.0494 | S. cerevisiae deletion strains, locus YOR070C, strain gyp1, hits give low values 0.056 | S. cerevisiae deletion strains, locus YOR080W, strain dia2, hits give low values 0.0619 | S. cerevisiae deletion strains, locus YOR083W, strain WHI5, hits give low values 0.0654 | S. cerevisiae deletion strains, locus YOR106W, strain vam3, hits give low values 0.0681 | S. cerevisiae deletion strains, locus YOR136W, strain idh2, hits give low values 0.0689 | S. cerevisiae deletion strains, locus YOR144C, strain elg1, hits give low values 0.0565 | S. cerevisiae deletion strains, locus YOR184W, strain ser1, hits give low values 0.0727 | S. cerevisiae deletion strains, locus YOR231W, strain MKK1, hits give low values 0.111 | S. cerevisiae deletion strains, locus YOR265W, strain rbl2, hits give low values 0.0548 | S. cerevisiae deletion strains, locus YOR270C, strain vph1, hits give low values 0.1 | S. cerevisiae deletion strains, locus YOR290C, strain snf2, hits give low values 0.0637 | S. cerevisiae deletion strains, locus YOR316C, strain cot1, hits give low values 0.0575 | S. cerevisiae deletion strains, locus YPL051W, strain arl3, hits give low values 0.0621 | S. cerevisiae deletion strains, locus YPL055C, strain LGE1, hits give low values 0.0743 | S. cerevisiae deletion strains, locus YPL078C, strain atp4, hits give low values 0.0696 | S. cerevisiae deletion strains, locus YPL106C, strain sse1, hits give low values 0.0938 | S. cerevisiae deletion strains, locus YPL240C, strain hsp82, hits give low values 0.0556 | S. cerevisiae deletion strains, locus YPL241C, strain CIN2, hits give low values 0.0514 | S. cerevisiae deletion strains, locus YPL256C, strain CLN2, hits give low values 0.112 | S. cerevisiae deletion strains, locus YPR119W, strain clb2, hits give low values 0.0611 | S. cerevisiae deletion strains, locus YPR141C, strain kar3, hits give low values 0.0644 | S. cerevisiae deletion strains, locus YPR163C, strain tif3, hits give low values 0.0667 | S. cerevisiae deletion strains, locus YPR167C, strain met16, hits give low values 0.0591 | S. cerevisiae deletion strains, strain wtn01, hits give low values 0.0603 | S. cerevisiae strains, strain wild type, hits give low values 0.0494
inactive: S. cerevisiae deletion strains, locus YOL012C, strain htz1 0.234

From PubChem BioAssay AID1159580 (chemical genetic matrix, 2015)
